Columns and labels:
Test in all cases: log2 ratio of Biotin-Ahx-Ub-VS probe labelling (fragment/DMSO); higher = less target engagement (more negative = stronger competition), active = hit call of the paper (q ≤ 0.05, log2 ratio ≤ -1)
Conditions in all cases: compound concentration: 200 uM; treatment time: 3 h
[1] = target: T1, ALG13 (UniProt Q9NP73)
T1 sequence (whole entry): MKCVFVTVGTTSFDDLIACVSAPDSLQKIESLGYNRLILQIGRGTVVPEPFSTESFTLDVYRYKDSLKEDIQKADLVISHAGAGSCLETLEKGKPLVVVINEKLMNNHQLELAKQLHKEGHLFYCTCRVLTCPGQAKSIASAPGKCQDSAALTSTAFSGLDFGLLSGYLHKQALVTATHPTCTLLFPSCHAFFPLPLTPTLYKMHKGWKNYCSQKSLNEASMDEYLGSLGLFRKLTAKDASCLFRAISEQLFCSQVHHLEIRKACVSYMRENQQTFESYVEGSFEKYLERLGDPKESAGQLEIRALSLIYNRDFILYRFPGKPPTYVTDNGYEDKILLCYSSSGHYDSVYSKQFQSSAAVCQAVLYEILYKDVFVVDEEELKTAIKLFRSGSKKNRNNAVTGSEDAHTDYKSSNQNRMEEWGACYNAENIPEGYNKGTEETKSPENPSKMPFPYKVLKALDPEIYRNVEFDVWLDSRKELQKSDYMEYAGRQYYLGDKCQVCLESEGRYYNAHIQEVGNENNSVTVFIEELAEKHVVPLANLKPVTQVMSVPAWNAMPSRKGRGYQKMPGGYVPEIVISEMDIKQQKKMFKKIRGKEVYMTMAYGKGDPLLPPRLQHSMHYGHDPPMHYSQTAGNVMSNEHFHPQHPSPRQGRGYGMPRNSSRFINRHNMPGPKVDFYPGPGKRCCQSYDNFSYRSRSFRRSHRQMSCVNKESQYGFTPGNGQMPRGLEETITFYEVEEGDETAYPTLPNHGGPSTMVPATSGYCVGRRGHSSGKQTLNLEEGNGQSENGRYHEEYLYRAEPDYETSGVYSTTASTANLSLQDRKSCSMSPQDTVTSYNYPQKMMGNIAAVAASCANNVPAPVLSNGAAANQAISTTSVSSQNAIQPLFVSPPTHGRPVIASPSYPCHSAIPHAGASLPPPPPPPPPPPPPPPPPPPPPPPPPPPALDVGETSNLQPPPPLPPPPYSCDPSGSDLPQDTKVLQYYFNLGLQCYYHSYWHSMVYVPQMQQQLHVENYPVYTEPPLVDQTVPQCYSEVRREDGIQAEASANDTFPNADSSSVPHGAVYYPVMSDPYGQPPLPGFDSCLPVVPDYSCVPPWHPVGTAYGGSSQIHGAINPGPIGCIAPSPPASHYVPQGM
Summary of the method: (§1)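 In triplicate, 495 µg of HEK293T lysate per sample was incubated with fragment at 200 µM or vehicle for 3 h. Biotin-Ahx-Ub-VS was then added to 0.5 µM final for 1 h, and labelled DUBs were captured with NeutrAvidin, digested with LysC and trypsin, and measured by diaPASEF LC-MS/MS. Data are average log2 fragment/vehicle ratios by unpaired t-test from global-median-normalised Spectronaut label-free quantities, restricted to proteins with ≥2 unique peptides.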

[2] = target: ATXN3 (UniProt P54252)
Summary of the method: as §1

[3] = target: T2, BAP1 (UniProt Q92560)
T2 sequence (whole entry): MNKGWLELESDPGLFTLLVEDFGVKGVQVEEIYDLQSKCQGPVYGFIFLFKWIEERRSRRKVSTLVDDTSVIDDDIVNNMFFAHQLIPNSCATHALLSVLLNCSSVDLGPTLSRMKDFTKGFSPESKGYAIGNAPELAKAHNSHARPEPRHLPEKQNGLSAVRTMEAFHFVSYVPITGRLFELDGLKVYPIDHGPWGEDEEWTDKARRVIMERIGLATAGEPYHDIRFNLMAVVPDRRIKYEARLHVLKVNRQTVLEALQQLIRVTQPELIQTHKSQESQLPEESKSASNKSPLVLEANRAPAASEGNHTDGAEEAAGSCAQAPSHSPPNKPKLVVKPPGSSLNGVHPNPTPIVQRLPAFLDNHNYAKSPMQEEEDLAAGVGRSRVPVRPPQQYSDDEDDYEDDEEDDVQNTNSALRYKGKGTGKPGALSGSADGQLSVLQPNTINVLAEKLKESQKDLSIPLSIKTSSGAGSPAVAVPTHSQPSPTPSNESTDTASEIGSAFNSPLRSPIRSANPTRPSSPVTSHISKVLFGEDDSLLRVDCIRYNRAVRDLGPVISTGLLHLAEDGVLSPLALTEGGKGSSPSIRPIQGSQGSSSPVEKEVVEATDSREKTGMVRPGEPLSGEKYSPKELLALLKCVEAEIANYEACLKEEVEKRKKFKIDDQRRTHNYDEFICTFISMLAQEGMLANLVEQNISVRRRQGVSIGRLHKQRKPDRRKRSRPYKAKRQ
Summary of the method: as §1

[4] = target: EIF3F (UniProt O00303)
Summary of the method: as §1

[5] = target: EIF3H (UniProt O15372)
Summary of the method: as §1

[6] = target: T3, FAM105A (UniProt Q9NUU6)
T3 sequence (whole entry): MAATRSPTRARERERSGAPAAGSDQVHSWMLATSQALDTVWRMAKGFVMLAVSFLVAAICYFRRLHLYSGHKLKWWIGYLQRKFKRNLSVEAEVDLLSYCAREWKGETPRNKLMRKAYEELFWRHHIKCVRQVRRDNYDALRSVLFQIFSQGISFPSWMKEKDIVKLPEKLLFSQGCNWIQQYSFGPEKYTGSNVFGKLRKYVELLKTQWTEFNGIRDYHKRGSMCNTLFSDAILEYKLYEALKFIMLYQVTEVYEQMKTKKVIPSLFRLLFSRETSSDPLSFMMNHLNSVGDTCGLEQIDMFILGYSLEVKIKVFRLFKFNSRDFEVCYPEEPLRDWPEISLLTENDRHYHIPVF
Summary of the method: as §1

[7] = target: OTUB1 (UniProt Q96FW1)
Summary of the method: as §1

[8] = target: T4, OTUD4 (UniProt Q01804)
T4 sequence (whole entry): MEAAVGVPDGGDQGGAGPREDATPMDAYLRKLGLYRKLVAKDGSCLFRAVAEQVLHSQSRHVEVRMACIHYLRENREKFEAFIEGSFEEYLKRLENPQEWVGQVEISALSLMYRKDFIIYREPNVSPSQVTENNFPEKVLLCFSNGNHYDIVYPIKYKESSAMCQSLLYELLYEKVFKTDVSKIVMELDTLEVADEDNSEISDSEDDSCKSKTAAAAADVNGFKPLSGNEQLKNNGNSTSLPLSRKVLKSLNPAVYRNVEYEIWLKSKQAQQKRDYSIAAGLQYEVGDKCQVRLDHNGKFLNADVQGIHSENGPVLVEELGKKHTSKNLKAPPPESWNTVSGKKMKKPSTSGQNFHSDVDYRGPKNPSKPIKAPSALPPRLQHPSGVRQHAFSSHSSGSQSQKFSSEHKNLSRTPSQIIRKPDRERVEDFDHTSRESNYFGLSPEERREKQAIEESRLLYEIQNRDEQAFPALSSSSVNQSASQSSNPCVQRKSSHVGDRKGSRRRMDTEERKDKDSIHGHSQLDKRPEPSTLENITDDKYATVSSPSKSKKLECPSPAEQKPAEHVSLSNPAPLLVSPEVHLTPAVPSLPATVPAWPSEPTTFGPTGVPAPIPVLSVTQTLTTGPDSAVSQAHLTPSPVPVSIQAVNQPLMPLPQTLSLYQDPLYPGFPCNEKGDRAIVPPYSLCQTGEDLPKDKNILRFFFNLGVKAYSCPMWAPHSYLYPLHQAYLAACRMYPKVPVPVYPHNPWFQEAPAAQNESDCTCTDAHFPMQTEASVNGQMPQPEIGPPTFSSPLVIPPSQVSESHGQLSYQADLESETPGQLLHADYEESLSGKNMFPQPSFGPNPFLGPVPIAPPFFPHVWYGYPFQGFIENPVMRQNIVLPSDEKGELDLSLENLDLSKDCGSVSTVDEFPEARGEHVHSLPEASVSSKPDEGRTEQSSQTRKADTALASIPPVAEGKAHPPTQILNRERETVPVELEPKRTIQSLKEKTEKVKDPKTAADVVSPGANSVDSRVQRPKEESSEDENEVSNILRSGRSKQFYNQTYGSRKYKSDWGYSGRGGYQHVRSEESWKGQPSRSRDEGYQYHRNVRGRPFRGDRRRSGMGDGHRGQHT
Summary of the method: as §1

[9] = target: T5, OTUD5 (UniProt Q96G74)
T5 sequence (whole entry): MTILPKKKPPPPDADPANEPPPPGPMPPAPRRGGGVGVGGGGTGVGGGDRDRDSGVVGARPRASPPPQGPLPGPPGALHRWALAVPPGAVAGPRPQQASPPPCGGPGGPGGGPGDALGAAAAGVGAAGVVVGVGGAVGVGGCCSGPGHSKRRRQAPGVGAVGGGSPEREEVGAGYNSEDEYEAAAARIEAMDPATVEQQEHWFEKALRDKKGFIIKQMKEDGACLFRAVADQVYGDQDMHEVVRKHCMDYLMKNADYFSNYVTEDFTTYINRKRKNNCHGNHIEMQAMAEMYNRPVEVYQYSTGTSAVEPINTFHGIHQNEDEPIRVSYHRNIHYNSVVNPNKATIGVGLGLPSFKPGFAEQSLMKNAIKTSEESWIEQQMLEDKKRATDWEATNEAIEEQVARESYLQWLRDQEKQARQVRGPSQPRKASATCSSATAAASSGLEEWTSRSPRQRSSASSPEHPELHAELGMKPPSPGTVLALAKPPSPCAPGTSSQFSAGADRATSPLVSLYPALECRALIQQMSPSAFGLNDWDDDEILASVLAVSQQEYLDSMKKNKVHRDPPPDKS
Summary of the method: as §1

Measured: log2 ratio of Biotin-Ahx-Ub-VS probe labelling

Chain of ATXN3 (P54252 whole entry): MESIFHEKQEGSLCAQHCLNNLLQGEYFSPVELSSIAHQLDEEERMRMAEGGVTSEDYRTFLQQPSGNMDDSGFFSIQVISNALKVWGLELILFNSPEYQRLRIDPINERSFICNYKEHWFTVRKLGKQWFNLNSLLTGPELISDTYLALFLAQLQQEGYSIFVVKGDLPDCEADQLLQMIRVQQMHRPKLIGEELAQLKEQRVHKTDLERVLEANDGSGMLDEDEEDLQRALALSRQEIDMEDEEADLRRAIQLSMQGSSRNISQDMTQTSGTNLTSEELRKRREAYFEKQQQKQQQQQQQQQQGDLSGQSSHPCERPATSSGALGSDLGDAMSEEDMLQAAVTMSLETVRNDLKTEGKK
Chain of OTUB1 (Q96FW1 whole entry): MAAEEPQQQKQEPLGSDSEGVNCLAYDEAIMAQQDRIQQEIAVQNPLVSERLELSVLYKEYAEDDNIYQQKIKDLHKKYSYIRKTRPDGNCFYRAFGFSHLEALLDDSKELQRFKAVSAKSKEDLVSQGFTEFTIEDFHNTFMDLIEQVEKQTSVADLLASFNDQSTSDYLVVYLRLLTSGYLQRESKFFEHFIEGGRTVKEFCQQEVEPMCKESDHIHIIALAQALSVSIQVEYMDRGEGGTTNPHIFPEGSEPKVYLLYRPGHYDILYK
Chain of EIF3F (O00303 whole entry): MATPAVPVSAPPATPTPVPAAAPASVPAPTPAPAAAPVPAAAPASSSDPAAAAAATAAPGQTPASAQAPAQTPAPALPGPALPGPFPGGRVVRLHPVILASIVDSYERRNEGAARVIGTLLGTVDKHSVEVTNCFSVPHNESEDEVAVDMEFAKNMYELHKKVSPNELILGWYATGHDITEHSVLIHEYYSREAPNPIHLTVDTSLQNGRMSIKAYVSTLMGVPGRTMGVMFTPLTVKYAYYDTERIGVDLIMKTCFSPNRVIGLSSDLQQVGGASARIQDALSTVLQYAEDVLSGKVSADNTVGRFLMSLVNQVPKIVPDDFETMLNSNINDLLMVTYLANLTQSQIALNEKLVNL
Chain of EIF3H (O15372 whole entry): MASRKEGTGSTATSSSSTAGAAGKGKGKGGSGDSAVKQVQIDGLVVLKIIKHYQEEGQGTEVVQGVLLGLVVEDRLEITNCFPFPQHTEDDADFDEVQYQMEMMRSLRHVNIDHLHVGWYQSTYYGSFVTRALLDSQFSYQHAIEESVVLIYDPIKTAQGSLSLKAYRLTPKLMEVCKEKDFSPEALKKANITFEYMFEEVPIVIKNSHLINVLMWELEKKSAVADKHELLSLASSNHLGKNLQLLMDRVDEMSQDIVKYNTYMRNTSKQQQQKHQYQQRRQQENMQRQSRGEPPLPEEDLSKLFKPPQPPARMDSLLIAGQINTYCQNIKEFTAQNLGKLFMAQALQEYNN

O=C(CCl)N1CCc2sccc2C1
inactive: [1] -0.104 | [2] -0.969 | [3] -0.988 | [4] -0.211 | [5] -0.00567 | [6] -0.348 | [7] -0.126 | [8] -0.819 | [9] -0.923

Reference: the supplement of paper PMC11732987, “Enantioselective OTUD7B fragment discovery through chemoproteomics screening and high-throughput optimisation” (Communications Chemistry, 2025)
